Consider 36 compounds from PubChem BioAssay.

Sequence of Fibroblast growth factor 2 (Homo sapiens) (P09038 whole entry, looked up): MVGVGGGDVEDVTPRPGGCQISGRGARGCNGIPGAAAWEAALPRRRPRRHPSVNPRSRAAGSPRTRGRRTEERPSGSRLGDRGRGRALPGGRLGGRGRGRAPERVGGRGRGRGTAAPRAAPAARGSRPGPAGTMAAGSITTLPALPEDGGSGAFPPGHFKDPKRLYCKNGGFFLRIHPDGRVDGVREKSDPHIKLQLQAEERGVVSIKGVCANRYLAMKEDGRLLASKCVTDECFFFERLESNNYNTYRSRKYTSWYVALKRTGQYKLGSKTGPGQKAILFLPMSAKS

One assay has as its target Fibroblast growth factor 2 (Homo sapiens) (UniProt P09038). Nature of the assay: basic fibroblast growth factor binding to printed compounds – biochemical, small-molecule microarray, 635/667 nm fluorescence, primary screen (AID 1133). Conditions: FGF2, fluorescence 635/667, higher = more signal.
As for `CCc1cc2c(nc1CC)CCN(CCC(C)=NOC[C@H]1O[C@H](c3ccccc3)C=C[C@@H]1Oc1ccc(OC)cc1)C2`, the composite z-score was -0.155.
Regarding `CC(C)CON=C1C[C@@H](O)[C@@H](O)[C@@H]2[C@@H]3C(=O)N(C4CCCCC4)C(=O)[C@@H]3CC[C@@H]12`, the composite z-score was -0.309.
Same read-out and setting: next, `CCN1C(=O)[C@H]2[C@H]3[C@H](O)[C@H](O)CC(=O)[C@@H]3CC[C@H]2C1=O`: 0.226.
On to `COC(=O)C1=C(C)N(Cc2ccccc2)[C@]23O[C@](C(=O)OC)(C(=O)N2[C@@H]1c1ccccc1)C(C(=O)OC)=C3C(=O)OC`, for which the composite z-score came to 0.808.
As to `CC(C)=NO[C@H](C)c1cn([C@H](CO)Cc2ccccc2)nn1`, the composite z-score amounted to 0.137.
On the same count and under the same terms, next, `CON=Cc1ccc(C(=O)N2[C@H](c3ccc(C)cc3)[C@@H](C)CC[C@H]2C(=O)OC)cc1`: 0.412; `CCN1C(=O)[C@@H]2[C@H]3C(=CC[C@@H]2C1=O)C1(OCCCO1)[C@H]1O[C@H]1[C@H]3O`: 0.944; `O=C(NN=C1C[C@@H](O)[C@@H](O)[C@@H]2[C@@H]3C(=O)N(C[C@@H]4CCCO4)C(=O)[C@@H]3CC[C@@H]12)OCc1ccccc1`: 0.23.
As to `CC(CCN1CCc2nc(-c3ccccc3)c(-c3ccccc3)cc2C1)=NOC[C@@H](O)COCc1ccco1`, the composite z-score worked out at 0.496.
Still for that read-out and setting: next, `O=C1[C@H]2[C@H]3[C@H](O)[C@H](O)CC(=NO[C@@H]4O[C@H](CO)[C@@H](O)[C@H](O)[C@H]4O)[C@H]3CC[C@H]2C(=O)N1c1cccc(Oc2ccccc2)c1`: 0.445; `O=C1C[C@@H](O)[C@@H](O)[C@@H]2[C@@H]3C(=O)N(Cc4ccc5c(c4)OCO5)C(=O)[C@@H]3CC[C@H]12`: 0.19.
`COC(=O)[C@@H]1CC[C@@H](C)[C@H](c2ccc(Br)cc2)N1` yielded a composite z-score of -0.0826.
For `CCOC(=O)[C@H](CC(C)C)NC(=O)CCC1CC(OC(=O)NCCc2ccc(F)cc2)CC2(CCCC(COC(=O)NCC(c3ccccc3)c3ccccc3)O2)O1` (stereo not given in full), the composite z-score is 0.533.
`COC(=O)[C@H](C)NC(=O)CCC1CC(OC(=O)NCc2ccc3c(c2)OCO3)CC2(CCCC(COC(=O)NCc3cccc(C(F)(F)F)c3)O2)O1` (stereo not given in full): the composite z-score was 0.63.
Consider `CC(C)=CCCC(C)=CCON=C1C[C@@H](O)[C@@H](O)[C@@H]2[C@@H]3C(=O)N(C(C)(C)C)C(=O)[C@@H]3CC[C@@H]12`, for which the composite z-score is 0.247.
Compound `Cc1ccc(S(=O)(=O)NC(CCc2ccccc2)CC(=O)C(C)(C)C)cc1` (stereo not given) displayed a composite z-score of 0.939.
In turn, `C#CCCCON=C1C[C@@H](O)[C@@H](O)[C@@H]2[C@@H]3C(=O)N(c4ccc(F)cc4F)C(=O)[C@@H]3CC[C@H]12` returned a composite z-score of 0.322.
`COC(=O)[C@H](C)NC(=O)CCC1CC(OC(=O)NCc2ccc3c(c2)OCO3)CC2(CCCC(COC(=O)NCCc3ccccc3OC)O2)O1` (stereo not given in full) showed a composite z-score of -0.0304.
On the same count and under the same terms, next, `CCCCC#C[C@@H]1C=C[C@H](Oc2ccc(C(=O)OC)cc2)[C@@H](COC(=O)OCC)O1`: 0.585; `CO[C@@H]1C=CCC(=O)N2CCC[C@H]2C(=O)OC[C@@H](C)C(=O)OC[C@H]1C`: 1.33.
For `COC(=O)CC=C[C@@H](C)[C@H](OCc1cccc(-c2ccccc2)c1)C1CCCCC1`, the composite z-score was -0.226.
The compound `O=C1C2=CC[C@H]3C(=O)N(c4cccc(Oc5ccccc5)c4)C(=O)[C@H]3[C@H]2[C@H](O)[C@@H]2O[C@H]12` had a composite z-score of 0.425.
Take `COC(=O)CC=C[C@@H](C)[C@@H](C=NO[C@@H](C)c1cc(-c2c(C)cc(C)cc2C)no1)NS(=O)(=O)c1ccc(C)cc1`: the composite z-score was -1.44.
For the compound `CCOC(=O)[C@H](CC(C)C)NC(=O)CCC1CC(OC(=O)NCCc2ccc(F)cc2)CC2(CCCC(COC(=O)NCC3CCCCC3)O2)O1` (stereo not given in full), the composite z-score was found to be 0.631.

System in another assay: not listed separately
Kind of assay: JC-1 mitochondrial potential readout, lung cancer cells – cell-based, A549, JC-1 fluorescence, basal, 24 h, 100 nL, profiling panel (AID 1138).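 Also: A549 lung adenocarcinoma cells under basal conditions with no added stimulus; test concentration not given here.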 Conditions: higher = more signal.
For `CCOC(=O)C1=NO[C@@]2(C=C(Br)C3(OCCCO3)[C@H]3O[C@H]32)C1`, the z-score was -0.0326.
With `C#CCCCON=C1C[C@@H](O)[C@@H](O)[C@@H]2[C@@H]3C(=O)N(C(C)(C)C)C(=O)[C@@H]3CC[C@H]12`, the z-score was -0.049.
Turning to `CO[C@@H]1COC(=O)[C@@H](C)COC(=O)[C@@H](C)NC(=O)CC=C[C@@H]1C`, the z-score is -1.24.
On the same count and under the same terms, next, `COC(=O)CC=C[C@@H](C)[C@@H](C=NO[C@H](C)c1cn([C@H](CO)Cc2ccccc2)nn1)NS(=O)(=O)c1ccc(C)cc1`: -0.248; `O=C(C=Cc1ccc2c(c1)OCO2)c1ccc(F)cc1`: -0.0292.
Turning to `CCOC(=O)[C@H](CC(C)C)NC(=O)CCC1CC(OC(=O)NCc2cccc3ccccc23)CC2(CCCC(COC(=O)NCCOC)O2)O1` (stereo not given in full), the z-score is -0.157.
Still for that read-out and setting: next, `C[C@@H]1C=CCC(=O)OC[C@H]2O[C@@H](C=C[C@@H]2O)[C@H](C)C=CCC(=O)OC1`: 2.16; `CCOC(=O)[C@H](CC(C)C)NC(=O)CCC1CC(OC(=O)NCc2cccc3ccccc23)CC2(CCCC(COC(=O)NCCCN3CCCC3=O)O2)O1` (stereo not given in full): -0.754; `CSCC[C@@H]1NC(=O)CC=C[C@@H](C)COC(=O)[C@@H](C)COC1=O`: 1.31.
As for `COc1ccc(O[C@H]2C=C[C@@H](c3ccccc3)O[C@@H]2CON=C(C)CCN2CCc3nc(-c4ccccc4)c(-c4ccccc4)cc3C2)cc1`, the z-score worked out at 1.87.
In turn, `C=COC[C@@H]1CN2[C@@H](CC[C@@H](C)[C@@H]2c2ccc(Br)cc2)C(=O)O1` displayed a z-score of -1.25.
The compound `COC(=O)CC=C[C@@H](C)[C@@H](C=NOCC[C@@H]1C=C[C@H](OC(C)=O)[C@@H](COC(C)=O)O1)NS(=O)(=O)c1ccc(C)cc1` showed a z-score of -0.482.
`CCc1cc2c(nc1CC)CCN(CCC(C)=NOC[C@H]1O[C@H](c3ccccc3)C=C[C@@H]1Oc1ccc(OC)cc1)C2` returned a z-score of 1.51.
On the same count and under the same terms, next, `CC(C)CON=C1C[C@@H](O)[C@@H](O)[C@@H]2[C@@H]3C(=O)N(C4CCCCC4)C(=O)[C@@H]3CC[C@@H]12`: -0.572; `CCN1C(=O)[C@H]2[C@H]3[C@H](O)[C@H](O)CC(=O)[C@@H]3CC[C@H]2C1=O`: 1.39.
Still for that read-out and setting: then `COC(=O)C1=C(C)N(Cc2ccccc2)[C@]23O[C@](C(=O)OC)(C(=O)N2[C@@H]1c1ccccc1)C(C(=O)OC)=C3C(=O)OC`, with -0.489; and `CC(C)=NO[C@H](C)c1cn([C@H](CO)Cc2ccccc2)nn1`, with -0.34; and `CON=Cc1ccc(C(=O)N2[C@H](c3ccc(C)cc3)[C@@H](C)CC[C@H]2C(=O)OC)cc1`, with -0.0876.
`CCN1C(=O)[C@@H]2[C@H]3C(=CC[C@@H]2C1=O)C1(OCCCO1)[C@H]1O[C@H]1[C@H]3O` had a z-score of -2.41.
The compound `O=C(NN=C1C[C@@H](O)[C@@H](O)[C@@H]2[C@@H]3C(=O)N(C[C@@H]4CCCO4)C(=O)[C@@H]3CC[C@@H]12)OCc1ccccc1` showed a z-score of 0.49.
For the compound `CC(CCN1CCc2nc(-c3ccccc3)c(-c3ccccc3)cc2C1)=NOC[C@@H](O)COCc1ccco1`, the z-score is 2.
In turn, `O=C1[C@H]2[C@H]3[C@H](O)[C@H](O)CC(=NO[C@@H]4O[C@H](CO)[C@@H](O)[C@H](O)[C@H]4O)[C@H]3CC[C@H]2C(=O)N1c1cccc(Oc2ccccc2)c1` had a z-score of -0.873.
In the case of `O=C1C[C@@H](O)[C@@H](O)[C@@H]2[C@@H]3C(=O)N(Cc4ccc5c(c4)OCO5)C(=O)[C@@H]3CC[C@H]12`, the z-score turned out to be 0.733.
`COC(=O)[C@@H]1CC[C@@H](C)[C@H](c2ccc(Br)cc2)N1` gave a z-score of 0.864.
As to `CCOC(=O)[C@H](CC(C)C)NC(=O)CCC1CC(OC(=O)NCCc2ccc(F)cc2)CC2(CCCC(COC(=O)NCC(c3ccccc3)c3ccccc3)O2)O1` (stereo not given in full), the z-score is -0.642.
Compound `COC(=O)[C@H](C)NC(=O)CCC1CC(OC(=O)NCc2ccc3c(c2)OCO3)CC2(CCCC(COC(=O)NCc3cccc(C(F)(F)F)c3)O2)O1` (stereo not given in full) gave a z-score of -0.238.
Still for that read-out and setting: then `CC(C)=CCCC(C)=CCON=C1C[C@@H](O)[C@@H](O)[C@@H]2[C@@H]3C(=O)N(C(C)(C)C)C(=O)[C@@H]3CC[C@@H]12`, with -0.872; and `Cc1ccc(S(=O)(=O)NC(CCc2ccccc2)CC(=O)C(C)(C)C)cc1` (stereo not given), with -0.124; and `C#CCCCON=C1C[C@@H](O)[C@@H](O)[C@@H]2[C@@H]3C(=O)N(c4ccc(F)cc4F)C(=O)[C@@H]3CC[C@H]12`, with 0.0852.
With `COC(=O)[C@H](C)NC(=O)CCC1CC(OC(=O)NCc2ccc3c(c2)OCO3)CC2(CCCC(COC(=O)NCCc3ccccc3OC)O2)O1` (stereo not given in full), the z-score was 0.159.
Turning to `CCCCC#C[C@@H]1C=C[C@H](Oc2ccc(C(=O)OC)cc2)[C@@H](COC(=O)OCC)O1`, the z-score was -0.896.
The compound `CO[C@@H]1C=CCC(=O)N2CCC[C@H]2C(=O)OC[C@@H](C)C(=O)OC[C@H]1C` registered a z-score of 2.01.
For `COC(=O)CC=C[C@@H](C)[C@H](OCc1cccc(-c2ccccc2)c1)C1CCCCC1`, the z-score worked out at 0.237.
Regarding `O=C1C2=CC[C@H]3C(=O)N(c4cccc(Oc5ccccc5)c4)C(=O)[C@H]3[C@H]2[C@H](O)[C@@H]2O[C@H]12`, the z-score was -0.633.
Same read-out and setting: then `COC(=O)CC=C[C@@H](C)[C@@H](C=NO[C@@H](C)c1cc(-c2c(C)cc(C)cc2C)no1)NS(=O)(=O)c1ccc(C)cc1`, with -0.0778; and `CCOC(=O)[C@H](CC(C)C)NC(=O)CCC1CC(OC(=O)NCCc2ccc(F)cc2)CC2(CCCC(COC(=O)NCC3CCCCC3)O2)O1` (stereo not given in full), with -0.506.
